# High-throughput results deposited in PubChem BioAssay by National Center for Advancing Translational Sciences (NCATS).
# SARS PLP yeast: blocks SARS-CoV papain-like protease in a yeast assay; hit rate 0.19% among 330,000; Potency, µM (titrated, usually from 32.9 µM), for the others: top-dose activity, positive = growth rescue, actives largely listed as activators; S. cerevisiae expressing SARS-CoV PLpro, growth rescue; note: potency is the fitted concentration of half-maximal effect; 0% is about no effect; nearly all actives have a fitted effect of over 55% in size
# NS1 inh: influenza NS1 inhibition | Potency, µM (series often up to 46.1 µM), for the others: at the highest dose activity, positive = more growth | AID 2326 | hit rate 0.4% among 270,000; note: potency is the fitted concentration of half-maximal effect; actives are rising curves; nearly all actives have a fitted effect of over 50% in size
#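 Read-out: OD600 growth recovery of NS1-expressing budding yeast. Cells grown overnight at 30C in -URA glucose medium, washed, resuspended and diluted 1:100 in 2% galactose assay medium, pH 6.0. Same strain lacking NS1 served as positive control.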
# LmPK inhibitor: inhibitors of Leishmania mexicana pyruvate kinase | Potency, µM (series often up to 57.5 µM), for inactives: top-dose activity change, negative = inhibition, actives largely listed as inhibitors | AID 1721 | purified LmPK, Kinase-Glo ATP luminescence, 1 h | Q27686 | hit rate 0.37% among 290,000; active = well fitted curve in the direction sought with a large enough effect; inconclusive = small, poorly fitted or top-dose-only effect, or another doubt; inactive = no such curve, though single readings can be large; an effect the other way counts as inactive or inconclusive; note: potency is the fitted concentration of half-maximal effect; % is set by controls: 0 for no effect and ±100 for the full control effect
# Target sequence (Q27686 whole entry, looked up): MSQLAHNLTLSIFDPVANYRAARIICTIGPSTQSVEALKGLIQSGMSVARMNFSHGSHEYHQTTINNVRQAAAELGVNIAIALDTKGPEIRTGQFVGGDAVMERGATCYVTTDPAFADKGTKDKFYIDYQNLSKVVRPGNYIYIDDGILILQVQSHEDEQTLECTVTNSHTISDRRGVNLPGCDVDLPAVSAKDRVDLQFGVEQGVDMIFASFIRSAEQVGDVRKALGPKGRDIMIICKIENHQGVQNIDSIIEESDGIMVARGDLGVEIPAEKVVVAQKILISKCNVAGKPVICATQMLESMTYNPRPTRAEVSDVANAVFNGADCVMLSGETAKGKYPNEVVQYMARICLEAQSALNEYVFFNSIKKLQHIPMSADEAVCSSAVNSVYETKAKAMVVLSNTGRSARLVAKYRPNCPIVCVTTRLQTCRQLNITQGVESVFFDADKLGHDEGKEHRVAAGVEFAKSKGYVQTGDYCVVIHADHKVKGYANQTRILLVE
#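 ATP generated from ADP (0.1 mM) and PEP (0.5 mM) by 0.1 nM LmPK over 1 h at room temperature (pH 7.2 imidazole buffer) was detected by coupled luciferase luminescence. Values were normalized to uninhibited and no-enzyme wells.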
# Tb PYK inh: blocks Trypanosoma brucei pyruvate kinase; TbPYK enzyme, Kinase-Glo Plus ATP luminescence, 45 min; Potency, µM (series often up to 76.8 µM), inactives show at the highest dose activity, negative = inhibition, usual class: inhibitors; hit rate 0.12% among 410,000; active = well fitted curve in the direction sought with a large enough effect; inconclusive = small, poorly fitted or top-dose-only effect, or another doubt; inactive = no such curve, though single readings can be large; an effect the other way counts as inactive or inconclusive; note: potency is the fitted concentration of half-maximal effect; % is set by controls: 0 for no effect and ±100 for the full control effect; nearly all actives have a fitted effect of over 50% in size
#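 TbPYK + substrate in 50 mM TEA pH 7.2, 100 mM KCl, 10 mM MgCl2, 0.05% BSA, 0.01% Tween-20; cpd pinned; ADP 130 uM final; 45 min RT; Kinase-Glo Plus 10 min; luminescence endpoint.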
# Shiga toxin inh: blocks Shiga toxin action in Vero cells. inhibition, % at 38.7 µM. AID 2315. hit rate 9.2% among 290,000. Vero cells, Shiga toxin protein synthesis inhibition reporter; in the data active = inhibition mostly above about 28%, no sharp cut-off; inactive = mostly below about 43%; note: 0% is about no effect
# CHX counter: counter-screen for Shiga toxin inhibitors: cycloheximide protein synthesis inhibition | hit rate 12% among 300,000 | max response, % | cell reporter, cycloheximide protein synthesis inhibition counterscreen; in the data active = max response mostly above about 13%, no sharp cut-off; inactive = mostly below about 14%; note: read at 38.3 µM for the half of the compounds with a filed dose; 0% is about no effect
# NS1 inh valid: validation of influenza NS1 protein function inhibitors; shares compounds with NS1 inh; influenza NS1 function cell assay, 15-point titration; activity change, negative = inhibition, % at 32.9 µM; 1,400 tested, under 10 active; AID 492980; note: 0% is about no effect
# Flu PR8 replic: reduces influenza A/PR/8/34 replication in MDCK cells | MDCK infected influenza A/PR/8/34, virus titer TCID50; stronger effect = lower value | virus titer (log TCID50), log10 TCID50 at 5 µM | AID 504647 | hit rate 30% among 95 | shares compounds with NS1 inh; call rule not given here
# An asterisk follows results filed as active; ? = inconclusive; / = no result shown; [ ] = dose if it differs, or a comment. Many of the other results were omitted from the sample, so hits are more common in it than they were. Unless noted, calls come from the whole dose curve.
SMILES,SARS PLP yeast,NS1 inh,LmPK inhibitor,Tb PYK inh,Shiga toxin inh,CHX counter,NS1 inh valid,others
CN(C)S(=O)(=O)c1cc(NC(=O)CSc2ncc(C(F)(F)F)cc2Cl)ccc1Cl,11%,13µM*,4%,3%,14,8,-11,
COc1ccc(C(=O)Nc2nc3c(s2)CCCC3)cc1S(=O)(=O)N1CCCc2ccccc21,14%,13µM*,0%,-4%,41,9,-5,
O=C(O)Cn1c(O)c(C2=c3ccccc3=NC2=O)sc1=O,0%,5%,2%,-18%,21,10,/,
O=C(COc1cc2oc(=O)c3c(c2cc1Cl)CCC3)NCc1ccncc1,0%,4%,-8%,-7%,-11,-11,/,
Cc1ccc(NC(=O)C2CCCN(S(=O)(=O)c3cnc[nH]3)C2)c(Br)c1 (stereo unspecified),-1%,2µM*,-2%,-1%,-2,0,1,
CN1CCc2c(sc3c2C(=O)NC(/C=C/c2ccco2)N3)C1 (stereo unspecified),/,-31%,/,0%,/,/,/,
Cc1ccc(-c2nnc(NCc3nc4ccccc4[nH]3)c3ccccc23)cc1S(=O)(=O)N(C)C,1%,5.6µM*,1%,-14%,-11,-2,10,Flu PR8 replic=7.5*
CC(C)Sc1nnc([C@@H](N)Cc2ccccc2)o1,10%,?,6%,-2%,35,43*,-3,
Cc1ccc(C)c(S(=O)(=O)N2CCN(C(=O)/C=C/c3ccco3)CC2)c1,1%,/,/,-23%,/,/,/,
CCOc1ccccc1N1CCN(C(=O)C2CSC3(C)CCC(=O)N23)CC1 (stereo unspecified),0%,/,/,-3%,/,/,/,
Cc1nc2sccn2c1-c1csc(NCc2ccccc2)n1,-1%,?,-4%,7%,29,14,-29,
Cc1cccc2sc(NNC(=O)c3ccc4c(c3)OCCO4)nc12,-12%,-26%,0%,-21%,76,12,/,
O=C(Nc1ccc2c(c1)CCC2)c1cc(S(=O)(=O)Nc2ccc(F)cc2)c(Cl)cc1Cl,-9%,14µM*,2%,0%,29,19*,27,Flu PR8 replic=8
CCOC(=O)c1cc(-c2ccccc2)sc1NC(=O)CN1C(=O)NC(CC)(c2ccc(F)cc2)C1=O (stereo unspecified),-8%,11µM*,0%,0%,-7,2,-24,
O=C(Cc1ccc(NC(=O)C2CCN(C(=O)C3CCCCC3)CC2)cc1)Nc1cccc(C(=O)N2CCCCC2)c1,/,/,/,0%,/,/,/,
C=C(C)COc1ccc2c(CC)cc(=O)oc2c1C,-34%,-1%,0%,-14%,-2,2,/,
Cc1cc(OCC(=O)NC(Cc2ccc(Cl)cc2)C(=O)O)c2c3c(c(=O)oc2c1)CCCC3 (stereo unspecified),8%,3.2µM*,-5%,-5%,-4,-1,7,
O=C(N/N=C/c1cccc([N+](=O)[O-])c1)c1cc(-c2ccc3c4c(cccc24)CC3)n[nH]1,-5%,?,3%,1%,1,-3,-21,
COC(=O)C1=C(C(=O)OC)[C@@H]2N(C)c3ccc(OC)cc3[C@@]23C[C@@H](C(=O)OC)N(S(=O)(=O)c2ccc(C)cc2)C3=N1,/,/,-2%[11.5 µM],/,/,/,/,
CCOc1ccc2nc(NC(=O)CSC3=NCCS3)sc2c1,16%,-4%,-1%,5%,44,25,/,
CNC(=O)N(O)C1N(c2ccccc2)C(=S)SC1(C)C (stereo unspecified),18%,14%,-1%,4%,-9,7,/,
CCC(C)[C@H](NC(=O)NCc1cccc(OC)c1)C(=O)OC (stereo partly specified),13%,2.2µM*,2%,-8%,29,3,-9,
